Source: PubChem BioAssay (Sanford-Burnham Center for Chemical Genomics)
CYP2C9 inhib = human CYP2C9 inhibition; 96,000 tested, 20% active; inhibition, % at 5 µM; P11712; CYP2C9 Supersomes, luciferin-H conversion, luminescence; AID 777;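 active = blocking of liver enzyme CYP2C9 beyond about 50% at 5 µM, limit read from the data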
CYP2C19 act = cytochrome P450 2C19 (human) activation | recombinant CYP2C19, luciferin-H EGE luminescence; stronger effect = higher value; 0 = fully inhibited enzyme, 1 = untreated enzyme | activation factor at 5 µM | 96,000 tested, under 10 active | AID 1025;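 active = activation factor of at least 2 at 5 µM in the primary screen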;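 also: 0 = wells with 2.5 mM tranylcypromine and 1 = vehicle-only wells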
CYP2C19 inhib = human CYP2C19 inhibition; inhibition, % at 5 µM; CYP2C19 Supersomes, luciferin-H EGE luminescence, 30 min; 96,000 tested, 21% active; AID 778; P33261;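 active = CYP2C19 inhibition above a set limit at 5 µM in the primary screen, cut at about 50% in these data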;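 also: plate controls were negative control wells for no effect and 2.5 mM tranylcypromine positive control for full effect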
CYP2C9 activ = CYP2C9 (human) activation; P11712; recombinant CYP2C9, luciferin-H conversion, luminescence; stronger effect = higher value; factor 1 = untreated enzyme, 0 = blocked; activation factor at 5 µM; 96,000 tested, 1.4% active; AID 1024;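 active = activation factor of 2 or more for CYP2C9 at a 5 µM dose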;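 also: 0 = sulfaphenazole-blocked wells and 1 = vehicle-only wells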
Mac1 fbg enh = increases human CD11b/CD18 adhesion to fibrinogen; P05107+P11215; K562 CD11b/CD18 adhesion to fibrinogen, ATPlite luminescence; activation, % at 10 µM; 93,000 tested, 0.07% active; AID 1499;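 active = 10 µM primary screen giving 50% or more activity, confirmed by 40% or more on retest at that dose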
Target sequence (P05107 whole entry, looked up, other chains not shown): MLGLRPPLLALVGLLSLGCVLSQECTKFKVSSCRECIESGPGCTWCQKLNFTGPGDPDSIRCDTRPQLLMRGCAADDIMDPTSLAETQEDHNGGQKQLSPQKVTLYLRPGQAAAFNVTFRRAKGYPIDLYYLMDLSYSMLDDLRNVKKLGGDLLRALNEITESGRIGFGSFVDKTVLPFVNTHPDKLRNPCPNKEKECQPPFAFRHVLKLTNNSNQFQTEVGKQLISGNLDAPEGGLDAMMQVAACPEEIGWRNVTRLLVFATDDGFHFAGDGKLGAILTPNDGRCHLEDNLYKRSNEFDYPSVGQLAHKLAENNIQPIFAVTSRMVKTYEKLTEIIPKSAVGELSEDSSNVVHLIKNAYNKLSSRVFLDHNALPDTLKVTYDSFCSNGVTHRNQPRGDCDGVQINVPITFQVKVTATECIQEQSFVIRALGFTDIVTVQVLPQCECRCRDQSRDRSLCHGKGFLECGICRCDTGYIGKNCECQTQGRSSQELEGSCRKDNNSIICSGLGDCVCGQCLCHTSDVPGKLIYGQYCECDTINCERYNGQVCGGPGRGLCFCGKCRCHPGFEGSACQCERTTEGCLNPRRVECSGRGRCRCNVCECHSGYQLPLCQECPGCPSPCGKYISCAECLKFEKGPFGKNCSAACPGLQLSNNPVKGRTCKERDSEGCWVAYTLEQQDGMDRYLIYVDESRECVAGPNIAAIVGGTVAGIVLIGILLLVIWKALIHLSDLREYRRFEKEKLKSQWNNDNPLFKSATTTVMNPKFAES
CD11b adhes inh = inhibitors of human CD11b/CD18 binding to fibrinogen; K562 CD11b/CD18 adhesion to fibrinogen, ATPlite luminescence; Mn2+ added to activate the integrin; inhibition, % at 10 µM; 93,000 tested, 0.54% active; AID 1497;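 active = primary inhibition of 50% or more at 10 µM, then 40% or more on retest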
* hit, by the source's call; · = no result shown. Shown are actives, neighbours in structure and some others; about 28% of the full set was active somewhere.

SMILES	CYP2C9 inhib	CYP2C19 act	CYP2C19 inhib	CYP2C9 activ	Mac1 fbg enh	CD11b adhes inh
COc1ccccc1NC(=O)c1c(NC(=O)c2ccco2)sc2c1CCC2	64*	0.8	18	0.4	-1	2
Cc1nnc(C)c2c(C)n(Cc3ccc4c(c3)OCO4)c(C)c12	18	0.6	40	0.8	·	·
O=C(CN1CCC(O)(c2ccc3c(c2)OCO3)CC1)OC1CCCCC1	36	0.5	54*	0.6	1	-10
Fc1ccc(SCCc2ccncc2)cc1	82*	0	97*	0.2	-5	12
O=C(c1ccc2c(=O)n3c(nc2c1)CCCCC3)N1CCN(Cc2ccccc2)CC1	73*	0.4	55*	0.3	-2	-6
Cc1cc(C(=O)CSc2nnc(-c3ccc4c(c3)OCO4)o2)c(C)n1-c1ccc(F)cc1	·	·	·	·	-7	99
CC(=O)Nc1ccccc1OCC(=O)NC(C)c1ccc(F)cc1 (centres undefined)	·	·	·	·	-2	-3
COc1cc(CNC(=O)c2cccc(COc3ccc(Cl)cc3)c2)cc(OC)c1	·	·	·	·	-3	55
Nc1cc(Cl)ccc1Oc1ccc2ccccc2c1	27	0.3	71*	0.7	-2	0
CC1=NCC(C)c2c1[nH]c1ccccc21 (centres undefined)	-5	0.9	12	1.1	·	·
CCOC(=O)C1=C(CSc2nncn2C)NC(=O)NC1c1cc(OCC)ccc1OCC (centres undefined)	-23	1.2	-17	1.2	-1	0
Cc1cc2oc(C(=O)NCc3ccncc3)c(C)c2cc1C	97*	0	98*	0	-1	24
CN1CCN(c2ccccc2NC(=O)Cc2cn(C)c3ccccc23)CC1	7	1	3	0.9	-2	-3
COc1ccc(S(=O)(=O)NCc2ccc3c(c2)OCO3)cc1C(=O)O	-44	1.1	-11	1.4	·	·
COc1ccccc1N1CCN(C(c2cc3ccc(C)cc3[nH]c2=O)c2nnnn2C2CCCC2)CC1 (centres undefined)	91*	0.3	72*	0.1	0	-10
CCN(CC)S(=O)(=O)c1cccc(C(=O)N[C@H](C(=O)NCc2ccccc2F)C(C)C)c1	85*	0.8	20	0.2	-6	50
CC(=O)Nc1nc(COc2ccc3ccccc3c2)cs1	-13	0.6	37	1.1	-1	30
CN(C)c1ccc(NC(=O)Oc2ccccc2)cc1	6	0.1	91*	0.9	-3	7
CC(C)Sc1nnc([C@H](Cc2c[nH]c3ccccc23)NC(=O)OC(C)(C)C)o1	48	0.6	36	0.5	0	-3
CCC(=O)n1nc(-c2ccccc2)nc1SCC(=O)Nc1ccc(C)cc1	22	1	-2	0.8	·	·
Cc1nnc(SCc2ccccc2F)n1NCc1cccs1	55*	0.1	93*	0.4	0	-11
CCCCn1nnnc1SCC(=O)c1cc(Cl)ccc1OC	-104	0.3	74*	2*	·	·
c1ccc(C(Cc2nc(-c3cccnc3)no2)c2ccccc2)cc1	53*	0	97*	0.5	-5	12
O=C(OCCCN=C1NS(=O)(=O)c2ccccc21)c1ccc(F)cc1	37	0.9	7	0.6	-2	-16
CC(C)(C)c1ccc(C(=O)N2CCC(C(=O)NCc3ccncc3)CC2)cc1	55*	0.6	39	0.4	0	-19
SMILES	CYP2C9 inhib	CYP2C19 act	CYP2C19 inhib	CYP2C9 activ	Mac1 fbg enh	CD11b adhes inh
CCOc1ccc(-n2c(SCC(=O)NCc3ccco3)nnc2-c2c[nH]c3ccccc23)cc1	60*	0.9	7	0.4	23	-14
Cc1cc(C)nc(SCC(=O)Nc2ccc(N3CCOCC3)c(Cl)c2)n1	52*	0.6	36	0.5	-1	18
CCCSc1nnc(Cn2c(=O)sc3ccccc32)n1-c1ccccc1	68*	0.2	82*	0.3	-4	16
Cn1c(=O)n(Cc2ccc(F)cc2)c(=O)c2c1nc1n2CCCN1Cc1ccccc1	86*	0	96*	0.1	·	·
O=C(Nc1ccc2c(c1)OCCO2)c1ccccc1F	-4	1	4	1	-5	15
Cc1cc(=O)oc2cc(NC(=O)C3COc4ccccc4O3)ccc12 (centres undefined)	-9	0.9	10	1.1	10	-8
CCN(CC)CC(=O)c1c[nH]c2ccccc12	-6	1	-5	1.1	-1	-9
COC(=O)c1sc2ccccc2c1NC(=O)c1coc2ccccc2c1=O	·	·	·	·	18	10
N#Cc1nc(COc2ccccc2)oc1N1CCCC1	31	0.1	88*	0.7	2	-4
O=C(O)CSCC(=O)NCc1ccccc1	-11	1	2	1.1	-2	-23
Cc1ccc(/C=N/NC(=O)Cc2c[nH]c3ccccc23)c(C)c1	34	0.9	10	0.7	0	0
CCN(Cc1ccccc1)Cc1cccc([N+](=O)[O-])c1	32	0.5	47	0.7	8	-7
Cn1c2c(c(=O)n(C)c1=O)C(CC(=O)Nc1ccccc1)C(=O)N2 (centres undefined)	26	0.6	40	0.7	3	-28
C=CCc1cc(C(=O)N2CCCCC2)ccc1O	34	0.1	89*	0.7	4	-6
COc1ccc(Br)cc1S(=O)(=O)N(CC(=O)N1CCOCC1)c1ccccc1	68*	0.4	56*	0.3	-3	12
CCCCn1cc(C(=O)c2cc(Br)ccc2O)cc(C#N)c1=O	59*	0.2	78*	0.4	·	·
CC(=O)c1ccc(NC(=O)c2ccn[nH]2)cc1	69*	0.6	43	0.3	1	-9
CSc1nnc2c(n1)OC(C)N(C(=O)c1ccccc1)c1ccccc1-2 (centres undefined)	54*	0.8	24	0.5	·	·
